Source: PubChem (National Center for Advancing Translational Sciences (NCATS))
Most compounds without a hit are left out; they make up all but 4.8% or so of the library.
D3 antag – qHTS of D3 Dopamine Receptor Antagonist: qHTS; actives 2.5% (n = 360,000); D3R cells, DiscoveRx beta-arrestin luminescence, antagonist mode; hits give low values; max response, negative = inhibition, %; D(3) dopamine receptor (Homo sapiens), P35462; in the data active = max response below about -50%; inconclusive = no clear call, values can overlap the other calls
Target sequence (P35462 whole entry, looked up): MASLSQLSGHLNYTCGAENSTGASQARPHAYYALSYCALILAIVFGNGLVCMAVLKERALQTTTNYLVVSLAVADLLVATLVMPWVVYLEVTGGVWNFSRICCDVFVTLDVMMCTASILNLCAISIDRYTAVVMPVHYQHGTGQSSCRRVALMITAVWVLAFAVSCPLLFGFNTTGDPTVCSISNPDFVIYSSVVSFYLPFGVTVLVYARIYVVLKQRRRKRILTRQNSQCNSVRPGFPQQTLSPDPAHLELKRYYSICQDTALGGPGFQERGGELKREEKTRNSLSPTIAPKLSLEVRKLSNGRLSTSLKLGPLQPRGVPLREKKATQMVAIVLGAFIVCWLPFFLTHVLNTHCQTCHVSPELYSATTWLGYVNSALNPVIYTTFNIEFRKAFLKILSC
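Cells expressing the human receptor were seeded at 1500 cells/well, incubated overnight at 37 degrees C in 5% CO2, then exposed to library compounds with dopamine controls for 90 minutes at 37 degrees C before luminescent detection.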
ATXN2 expr inh – Primary qHTS for Inhibitors of ATXN expression; HEK-293 ATXN2-luciferase reporter, luminescence, 24 h; Potency, µM (highest dose often 57 µM), most hits filed as inhibitors; actives 0.72% (n = 360,000); AID 1745845, 2022; note: nearly all actives have a fitted effect of over 55% in size
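ATXN2-luciferase reporter cells (luciferase flanked by upstream and downstream ATXN2 gene portions) were treated 24 h at 37 °C with compounds at up to 57 uM. SteadyGlo luminescence gave expression; GF-AFC fluorescence gave viability.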
D3 ag – qHTS of D3 Dopamine Receptor Agonist: qHTS. D(3) dopamine receptor (Homo sapiens), P35462. D3R DiscoveRx beta-arrestin cells, luminescence, 90 min. max activation, %. actives 0.58% (n = 410,000); in the data active = max activation above about 30%
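Cells at 1500/well, incubated overnight, then treated with pinned compounds (dopamine as control) for 90 min at 37 degrees C. DiscoveRx reagent added for 30 - 60 minutes at room temperature; luminescence read.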
ATXN viability – Viability Counterscreen for Primary qHTS for Inhibitors of ATXN expression | S2 cells (HEK-293 line with an ATXN2-luciferase reporter) viability, CellTiter-Fluor protease fluorescence, 24 h | Potency, µM (doses to about 56.7 µM), usual class: cytotoxic | actives 0.49% (n = 400,000); note: nearly all actives have a fitted effect of over 40% in size
TGFb inhibitor – qHTS for Inhibitors of TGF-b. HepG2 CAGA-GFP TGF-b/SMAD3 reporter, GFP fluorescence, 18 h; TGF-beta stimulated, 500 pg/mL final. Potency, µM (titrated, usually from 46.1 µM), most hits filed as inhibitors. actives 1.2% (n = 410,000); note: nearly all actives have a fitted effect of over 65% in size
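Per well, imaged GFP fluorescence of HEPG2 CAGA-GFP cells gives the signal; cells get compound, then TGF-beta (500 pg/mL final), 18 h at 37 degrees C; %Activity versus -TGF-beta and +DMSO controls.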
HepG2 tox – qHTS for Inhibitors of TGF-b: Cytotox Counterscreen | HepG2 CAGA-GFP viability, ATP luminescence, 18 h | Potency, µM (doses to about 46.1 µM), usual class: cytotoxic | actives 0.76% (n = 410,000)
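HepG2 CAGA-GFP cells (1000/well, DMEM with 1% FBS) received compound, then TGF-beta at 500 pg/mL final, and were incubated 18 hours at 37 degrees C. Viability was read by CellTiter-Glo luminescence. Media-only wells were set as complete cell-killing and DMSO as no toxicity.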
Hits are given with their value; n = inactive; u = inconclusive; x = no result given; ! = a repeat was not active. Unless noted, calls come from the whole dose curve; as a rule, active = well fitted curve in the direction sought with a large enough effect; inconclusive = small, poorly fitted or top-dose-only effect, or another doubt; inactive = no such curve, though single readings can be large; an effect the other way counts as inactive or inconclusive.

SMILES	D3 antag	ATXN2 expr inh	D3 ag	ATXN viability	TGFb inhibitor	HepG2 tox
Cc1c(C(=O)NCc2ccccc2C(F)(F)F)sc(=O)n1Cc1cccc(C(F)(F)F)c1	-55	n	n	n	n	n
COCCCNC(=O)Cn1c(=O)n(-c2cccc(C)c2)c(=O)c2c1c1cc(C)ccc1n2C	x	x	n	x	n	n
O=C(N/N=C/c1cn(-c2cccs2)nc1-c1ccccc1)c1ccccc1O	n	n	n	u	11µM	n
CCC(=O)O[C@H]1[C@H](O[C@@H]2[C@@H](C)[C@H](O[C@H]3C[C@@](C)(OC)[C@@H](O)[C@H](C)O3)[C@@H](C)C(=O)O[C@H](CC)[C@@](C)(O)[C@H](O)[C@@H](C)C(=O)[C@H](C)C[C@@]2(C)O)O[C@H](C)C[C@@H]1N(C)C	x	n	n	16µM!	x	x
CCOC(=O)COc1ccc(S(=O)(=O)c2ccc(OCC(=O)OCC)cc2)cc1	n	n	n	n	n	12.6µM
O=C(CN1C(=O)COc2ccccc21)NCCc1ccc(Cl)cc1	x	x	n	x	n	n
CCC1CN(CCNC(=O)c2cc(C(C)C)nn2C)Cc2cc(OC)ccc2O1 (stereo not given)	x	x	x	n	x	x
COC(=O)COc1ccc(-c2nnc(Nc3ccc(O)cc3)c3ccccc23)cc1	x	u	n	u	u	11.2µM
COc1cc2cc(/C=C/C(=O)c3ccco3)c(Cl)nc2cc1OC	u	n	n	n	u	13µM
Cc1ccc(S(=O)(=O)NCC(=O)N/N=C/c2ccccc2O)cc1	n	14.1µM	n	n	n	n
Cc1ccc(N(CC(=O)NCCc2ccccc2C)S(=O)(=O)N(C)C)cc1	x	n	n	n	n	n
COc1ccc(C=NCC2COc3ccccc3O2)cc1OC (stereo not given)	-51.0	n	n	n	n	n
COc1ccccc1N1CCN(C(=O)CCn2cnc3onc(-c4ccc(F)cc4)c3c2=O)CC1	x	n	n	n	u	n
Cc1ccc(Cl)cc1NC1=C/C(=N\S(=O)(=O)c2cccs2)c2ccccc2C1=O	-108	2.8µM	n	11µM	4µM	3.5µM!
C/C(CCc1ccc2c(c1)OCO2)=N\NC(=S)NC(C)C	n	7.9µM	n	7.1µM	u	n
COc1ccc(OC)c(/C=C/c2c3ccccc3cc[n+]2C)c1	x	x	x	x	n	n
COC(=O)C1=C(\O)CCCC/C=C\1C(=O)O	n	n	n	n	n	2.82µM
Cc1ccc(NC(=O)CCCN2C(=O)COc3ccc(C)cc32)c(Cl)c1	x	x	n	x	x	n
CN(C)c1ccc(C(=S)N2CCN(Cc3ccccc3)CC2)cc1	-50.3	x	n	n	n	n
CCn1c(=O)c2cc(C(=O)NCCCN3CCN(c4ccc(F)cc4)CC3)sc2c2ccccc21	x	n	n	n	u	n
CCOc1ccc2nc(Cl)c(C3CC(c4ccc(C)cc4)=NN3C(=O)CCCC(=O)O)cc2c1 (stereo not given)	x	n	n	n	n	n
Cc1cc(Nc2cccc(Cl)c2)nc2ccc(NC(=O)c3cncc(Br)c3)cc12	x	u	n	x	u	n
O=C(C1CCN(S(=O)(=O)c2cccc3cccnc23)CC1)N1CCCC1	-78.5	n	n	n	n	n
CCc1ccc(-c2nc(SCC(=O)NCC3CCCO3)c(-c3ccc(F)cc3)[nH]2)cc1 (stereo not given)	x	x	n	x	u	n
O=C(c1ccco1)N1CCN(C(=O)c2ccco2)C1=S	n	n	n	u	11µM	n
SMILES	D3 antag	ATXN2 expr inh	D3 ag	ATXN viability	TGFb inhibitor	HepG2 tox
Oc1ccc(NCc2ccccc2OCc2ccccc2Cl)cc1	x	x	n	x	x	n
Cc1ccc(Nc2sc(C(=O)c3ccccc3)c(N)c2S(=O)(=O)c2ccccc2)c(C)c1	x	x	n	x	n	n
CCOC(=O)c1oc2ccccc2c1NC(=O)COC	-52	n	n	n	n	n
O=C(C[C@H]1C(=O)N(CCc2ccccc2)C[C@@H]1Cc1ccccc1)Nc1ccc(Br)cc1	n	u	n	u	u	n
COc1ccc(N2CCN(CCCNC(=O)c3ccc4nc(Cc5ccccc5)oc4c3)CC2)cc1	x	16µM	n	10µM	n	n
COc1ccc(NC(=O)c2ccc(CN3CCc4ccccc4C3)cc2)cc1OC	-64	n	n	n	u	n
COc1cc(=O)n2c(c1C(=O)NCc1ccco1)CCN(C(=O)c1ccc(C)c(C)c1)CC2	x	x	x	n	x	x
CC1CC=CC2C1C(=O)N(Cc1ccccc1)C2c1ccc(Br)cc1F (stereo not given)	x	x	x	x	n	n
Cc1noc(C)c1C(=O)Nc1sc2c(c1C(N)=O)CCCCC2	n	n	47	n	n	n
Cc1ccc(S(=O)(=O)N(C)CC(=O)N2CCN(Cc3ccc4c(c3)OCO4)CC2)cc1	n	n	n	n	n	n
CN(C)c1ccc(/C=C2\C=Nc3ccccc32)cc1	x	x	x	x	u	n
C=CCn1c(SC(C)C#N)nc2ccccc2c1=O (stereo not given)	x	x	x	x	n	n
O=C(Nc1nc2ccccc2n1CCN1CCCC1)c1ccc(Cl)cc1	n	n	n	n	n	n
COc1cccc(CCNc2ncnc3sc(C(=O)N4CCOCC4)c(C)c23)c1	x	x	x	n	x	x
CN(CC(=O)NC1CCN(Cc2ccccc2)CC1)S(=O)(=O)c1ccc(Br)s1	-56	n	n	n	n	n
S=C(NCCC(c1ccccc1)c1ccccc1)Nc1cccc(Cl)c1	n	u	n	n	u	n
Cc1cccc(NC(=O)Cn2cc(C(=O)C3CCCCC3)c3ccccc32)c1	x	n	n	n	u	n
CCN(CC)C(=O)CSC1=N/C(=C/c2ccco2)C(=O)N1c1ccc(OC)c(Cl)c1	n	u	n	5.01µM	u	n
Cc1cccc(CNC(=O)c2cnn(-c3nccc(-c4cc5ccccc5o4)n3)c2C2CC2)n1	x	x	x	n	x	x
CC(C)(Cc1ccc2ccccc2c1)NC[C@@H](O)COc1cccc(Cl)c1C#N	x	n	x	x	x	x
CO[C@H]1[C@H](NC(=O)c2ccco2)c2ccccc2C12CCN(Cc1cnc(N(C)C)s1)CC2	x	x	x	n	x	x
CCCCC(=O)Nc1cccc(-c2nc3ccccc3s2)c1	x	n	n	u	u	n
CC(C)[C@H](C(=O)Nc1ccc(C(=O)NO)cc1)c1ccccc1	x	n	x	x	x	x
O=[N+]([O-])c1ccc(S(=O)(=O)NN=C2CCCCC2)cc1	-51.9	n	n	n	n	n
